This passage reports composite z-score and z-score results from PubChem BioAssay.

Calls of active or inactive are those of the source. Unless noted, no rule for the calls is given here.

Experiment [1] concerns Wnt5a (protein binding on small-molecule microarray). Put plainly: Wnt5a binders on small-molecule microarray, primary screen, biophysical, 635/667 nm fluorescence (AID 1142).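 Also: fluorescence read at 667 nm with signal to noise per printed feature.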 The settings on record: 635 nm fluorescence, higher = more signal.
Experiment [2] can be described thus: cell viability in Huh7 cells, primary screen, cytotoxicity control for HCV replication inhibitor project, CellTiter-Glo luminescence, basal, 48 h (AID 1143).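 Also: Huh7 hepatoma cells carrying a hepatitis C replication reporter with no stimulus; test concentration not given here.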 The settings on record: Huh7 HCV replicon, higher = more signal, called active from +8 up or from −8 down. A general note: Cellular ATP, detected with luciferase, serves as a proxy for viable cell number.
The nature of experiment [3]: P. aeruginosa biofilm formation inhibitors, primary screen, PAO1 strain, BacTiter-Glo luminescence, LB-PBS (AID 1144). Particulars: 12 h, higher = more signal.
The nature of experiment [4]: CREB reporter modulators without forskolin, primary screen, cell-based, PC12, CRE-LacZ reporter, unstimulated (AID 1145). Particulars: no forskolin, luminescence, 4.5 h, higher = more signal, called active from +8 up or from −8 down.
Experiment [5] is described as follows: CREB reporter modulators under forskolin, primary screen, cell-based, PC12, CRE-LacZ reporter, forskolin-stimulated (AID 1146).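 Also: PC12 cells with 6xCRE LacZ reporter stimulated by forskolin 10 µM; beta-galactosidase reporter signal reflecting CREB driven transcription.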 Particulars: luminescence, 4.5 h, higher = more signal, called active from +8 up or from −8 down.
Experiment [6] concerns the target Streptavidin (Streptomyces avidinii) (UniProt P22629). In words: streptavidin binders on small-molecule microarray, primary screen, artefact control for SMM compound annotation, biophysical, 635/667 nm fluorescence (AID 1147).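 Also: signal reflects streptavidin binding to arrayed compounds as a control protein.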 Particulars: streptavidin binding, higher = more signal.
Experiment [7] is described as follows: small-molecule binders of probe aInhba, primary screen, biochemical, small-molecule microarray, 635/667 nm fluorescence (AID 1148).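 Also: score merges 667nm spot fluorescence with signal-to-noise for antibody binding to printed compounds.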 The settings on record: higher = more signal.
For experiment [8], the target named is Torsin-1A (Homo sapiens) (UniProt O14656). In words: torsin A binders from cell lysate, primary screen, small-molecule microarray, wild-type, 635/667 nm (AID 1149). The settings on record: COS7 hTOR1A-WT lysate, 635 nm fluorescence, higher = more signal.
Experiment [9] shares this target. In words: small-molecule binders of mutant TOR1A in lysate, primary screen, cell lysate, small-molecule microarray, COS7 lysate, 635/667 nm fluorescence (AID 1150).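 Also: score pools 667 nm emission and signal to noise measuring lysate protein binding.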 The settings on record: COS7 hTOR1A mutant lysate, 635 nm fluorescence, higher = more signal.
For experiment [10], the system named is Sonic hedgehog protein (Shh). Put plainly: small-molecule binders of Shh protein, primary screen, biochemical, small-molecule microarray, 635/667 nm fluorescence (AID 1151).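 Also: Shh protein binding to compounds spotted on small-molecule microarray slides; score combines spot fluorescence intensity with signal-to-noise across triplicate slides.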 The settings on record: small-molecule microarray binding, 635 nm fluorescence; higher = more signal.
Experiment [11] is described as follows: E. coli DRC41 culture turbidity changes, primary screen, E. coli filamentation inducer project, strain DRC41, OD650, 48 h (AID 1152).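 Also: E. coli MC1000 strain DRC41 lacking acrAB efflux pump and sulA.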 The settings on record: E. coli DRC41 (acrAB sulA), higher = more signal, called active from +8 up or from −8 down.
Experiment [12] is described as follows: small-molecule binders of probe aLefty1, primary screen, biochemical, small-molecule microarray, 635/667 nm fluorescence (AID 1153).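 Also: score merges spot fluorescence with signal-to-noise ratio from the scanned slide images.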 The settings on record: higher = more signal.
Experiment [13] in a line: PSAC antagonists in infected red cells, primary screen, cell-based, P. falciparum Indochina, OD700, 1 h (AID 1154). The settings on record: P. falciparum Indochina infected RBC osmotic lysis, higher = more signal, called active from +8 up or from −8 down.
Experiment [14] is described as follows: PSAC antagonists in infected red cells, primary screen, cell-based, P. falciparum Indochina, OD700, 2 h (AID 1155).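 Also: lysis reports solute entry through the parasite surface anion channel PSAC; channel blockers reduce lysis of infected cells.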 Particulars: P. falciparum Indochina infected erythrocytes, osmotic lysis OD700; higher = more signal, called active from +8 up or from −8 down.
Experiment [15] is described as follows: osmotic lysis modulators in infected erythrocytes, primary screen, PSAC antagonist project, cell-based, P. falciparum Indochina, OD700, 3 h (AID 1156). The settings on record: higher = more signal, called active from +8 up or from −8 down.
Experiment [16] in a line: PSAC antagonists in infected red cells, primary screen, cell-based, P. falciparum Indochina, OD700, 18 h (AID 1157). Particulars: P. falciparum Indochina infected erythrocytes, osmotic lysis OD700, 18 h; higher = more signal, called active from +8 up or from −8 down.
The nature of experiment [17]: modulators of S6 phosphorylation in cells, primary screen, cell-based, A549, cytoblot, luminescence, serum-stimulated (AID 1158).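 Also: serum-stimulated A549 lung adenocarcinoma cells; signal is phosphorylated S6 detected by cytoblot immunostaining with HRP secondary.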 Particulars: A549 phospho-S6 cytoblot, 5 h, higher = more signal.
For experiment [18], the target named is NADPH oxidase 2 (Homo sapiens) (UniProt P04839). In words: NOX2-dependent H2O2 signal modulators, primary screen, NOX inhibitor project, cell-based, HEK293-NOX2, PMA-stimulated, Amplex Red fluorescence (AID 1159). Also: test concentration not given here. Particulars: 45 min, higher = more signal, called active from +8 up or from −8 down.
Experiment [19] addresses NADPH oxidase 4 (Homo sapiens) (UniProt Q9NPH5). Put plainly: NOX4-dependent H2O2 signal modulators, primary screen, NOX inhibitor project, cell-based, HEK293-NOX4, tetracycline-induced, Amplex Red fluorescence (AID 1160). Particulars: 45 min, higher = more signal, called active from +8 up or from −8 down.
In experiment [20] the target is NADPH oxidase 5 (Homo sapiens) (UniProt Q96PH1). Put plainly: NOX5-dependent H2O2 signal modulators, primary screen, NOX inhibitor project, cell-based, HEK293-NOX5, Amplex Red fluorescence (AID 1161). Particulars: HEK293-NOX5, ionomycin, 45 min, higher = more signal.
Sequence of NADPH oxidase 5 (Homo sapiens) (Q96PH1 whole entry, looked up): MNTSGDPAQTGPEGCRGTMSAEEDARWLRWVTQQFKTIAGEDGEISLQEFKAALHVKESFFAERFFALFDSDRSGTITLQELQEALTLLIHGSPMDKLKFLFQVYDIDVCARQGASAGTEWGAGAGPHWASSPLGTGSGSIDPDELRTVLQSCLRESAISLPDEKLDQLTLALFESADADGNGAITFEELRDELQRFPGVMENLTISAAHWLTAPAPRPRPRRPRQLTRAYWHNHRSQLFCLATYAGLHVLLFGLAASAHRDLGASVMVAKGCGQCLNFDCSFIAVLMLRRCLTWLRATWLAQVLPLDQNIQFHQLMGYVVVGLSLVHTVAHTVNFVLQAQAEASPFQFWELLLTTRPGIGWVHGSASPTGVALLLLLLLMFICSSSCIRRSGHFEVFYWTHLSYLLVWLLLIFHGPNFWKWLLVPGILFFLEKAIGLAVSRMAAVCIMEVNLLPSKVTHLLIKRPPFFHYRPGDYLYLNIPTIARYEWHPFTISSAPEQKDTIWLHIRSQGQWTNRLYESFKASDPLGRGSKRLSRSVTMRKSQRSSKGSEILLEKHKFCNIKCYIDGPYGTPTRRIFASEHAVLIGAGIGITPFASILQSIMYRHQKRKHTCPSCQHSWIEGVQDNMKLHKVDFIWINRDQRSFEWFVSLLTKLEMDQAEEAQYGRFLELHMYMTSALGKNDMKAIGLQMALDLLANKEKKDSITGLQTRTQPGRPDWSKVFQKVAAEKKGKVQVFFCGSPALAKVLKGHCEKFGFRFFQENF

Sequence of Streptavidin (Streptomyces avidinii) (P22629 whole entry, looked up): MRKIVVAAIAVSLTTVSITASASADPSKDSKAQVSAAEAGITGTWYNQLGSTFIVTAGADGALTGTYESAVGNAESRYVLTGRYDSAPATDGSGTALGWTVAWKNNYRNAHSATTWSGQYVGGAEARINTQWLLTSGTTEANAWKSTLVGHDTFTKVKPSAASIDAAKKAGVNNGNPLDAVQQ
Sequence of NADPH oxidase 2 (Homo sapiens) (P04839 whole entry, looked up): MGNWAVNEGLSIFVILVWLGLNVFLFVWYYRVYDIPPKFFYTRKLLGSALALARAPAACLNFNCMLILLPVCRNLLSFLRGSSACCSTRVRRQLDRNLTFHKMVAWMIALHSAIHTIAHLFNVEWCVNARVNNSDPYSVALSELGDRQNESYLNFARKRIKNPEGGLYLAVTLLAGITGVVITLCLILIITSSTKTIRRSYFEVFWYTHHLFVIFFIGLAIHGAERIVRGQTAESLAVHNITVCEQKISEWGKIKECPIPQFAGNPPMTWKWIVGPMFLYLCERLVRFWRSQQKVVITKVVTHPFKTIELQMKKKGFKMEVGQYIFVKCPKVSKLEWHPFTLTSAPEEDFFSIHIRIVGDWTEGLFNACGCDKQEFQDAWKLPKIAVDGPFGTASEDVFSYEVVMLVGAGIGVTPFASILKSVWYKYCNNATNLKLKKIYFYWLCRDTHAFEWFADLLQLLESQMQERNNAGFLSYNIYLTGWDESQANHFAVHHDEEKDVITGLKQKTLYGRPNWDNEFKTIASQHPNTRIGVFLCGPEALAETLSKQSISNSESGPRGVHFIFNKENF
Sequence of Torsin-1A (Homo sapiens) (O14656 whole entry, looked up): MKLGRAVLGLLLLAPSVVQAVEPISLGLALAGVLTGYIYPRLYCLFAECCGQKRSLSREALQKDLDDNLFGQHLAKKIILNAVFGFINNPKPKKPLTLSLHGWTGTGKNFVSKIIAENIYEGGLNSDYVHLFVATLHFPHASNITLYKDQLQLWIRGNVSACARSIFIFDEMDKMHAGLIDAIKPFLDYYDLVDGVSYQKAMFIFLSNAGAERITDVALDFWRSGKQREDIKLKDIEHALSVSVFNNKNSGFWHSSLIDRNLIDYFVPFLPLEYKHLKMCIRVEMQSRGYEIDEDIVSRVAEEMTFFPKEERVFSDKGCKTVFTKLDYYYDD
Sequence of NADPH oxidase 4 (Homo sapiens) (Q9NPH5 whole entry, looked up): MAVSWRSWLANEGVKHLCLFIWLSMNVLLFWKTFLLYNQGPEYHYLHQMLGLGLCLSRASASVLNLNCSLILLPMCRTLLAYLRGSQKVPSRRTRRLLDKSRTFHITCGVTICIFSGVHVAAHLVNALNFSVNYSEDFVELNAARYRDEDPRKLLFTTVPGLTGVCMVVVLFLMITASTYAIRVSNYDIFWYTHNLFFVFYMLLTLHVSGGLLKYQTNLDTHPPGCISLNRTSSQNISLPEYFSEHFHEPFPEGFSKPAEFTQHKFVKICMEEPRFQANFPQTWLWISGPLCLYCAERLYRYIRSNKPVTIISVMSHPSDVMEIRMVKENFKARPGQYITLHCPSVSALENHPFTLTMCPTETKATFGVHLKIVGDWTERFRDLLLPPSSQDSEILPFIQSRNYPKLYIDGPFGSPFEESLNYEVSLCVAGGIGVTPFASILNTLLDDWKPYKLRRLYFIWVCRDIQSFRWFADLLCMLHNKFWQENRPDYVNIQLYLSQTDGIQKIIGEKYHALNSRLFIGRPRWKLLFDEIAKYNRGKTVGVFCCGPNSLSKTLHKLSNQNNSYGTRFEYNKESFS

In the case of `Cc1ccc(S[C@]2(C(=O)NC(C)C)CC(=O)N(Cc3cc(C(F)(F)F)cc(C(F)(F)F)c3)[C@@H]2c2ccc(CO)cc2)cc1`, the composite z-score in experiment [1] is 0.0368; in [6], -1.18; in [7] it was -0.121; in experiment [8] it was -1.86; in experiment [9], -1.78; in [10], -0.621. In experiment [12], this compound yielded a composite z-score of -0.0252. Also, the z-score in experiment [2] is -0.523 (inactive); in experiment [3], 0.0139 (inactive); in experiment [4] it was 0.0655 (inactive); in experiment [5], 0.832 (inactive); in experiment [11], -0.16 (inactive); in [13] it was 2.96 (inactive). Further, the z-score was 0.812 (inactive) in experiment [14]; 0.497 (inactive) in [15]; 0.672 (inactive) in [16]; -0.768 in [17]; -0.00496 (inactive) in experiment [18]; -0.242 (inactive) in experiment [19]. For the same compound, the z-score in [20] is 0.128.

For the compound `NC(=O)[C@@]1(Cc2ccccc2)COC(c2ccc(OCCCO)cc2)=N1`, the composite z-score in experiment [1] was 0.0546; in experiment [6] it was -0.504; in [7], 0.105; in experiment [8] it was -0.475; in experiment [9], 0.709; in [10], -0.429. The compound also registered a composite z-score in experiment [12] of 0.533. Further, the z-score in [2] was 0.257 (inactive); in experiment [3] it was 0.126 (inactive); in experiment [4], 2.24 (inactive); in experiment [5] it was -1.34 (inactive); in experiment [11], 0.917 (inactive); in [13], 17.5 (active). The z-score in experiment [14] was 2.55 (inactive); in experiment [15] it was 0.121 (inactive); in experiment [16], -0.0697 (inactive); in [17], -0.468; in experiment [18] it was -0.519 (inactive); in experiment [19], -1.4 (inactive). Moreover, the z-score in [20] was -2.14.

In the case of `CC[C@@H]1C=C(C(=O)O)[C@H](c2ccc(C#N)cc2)N1S(=O)(=O)c1ccc(C)cc1`, the composite z-score in [1] was 0.413; in [6], 0.569; in experiment [7], -0.157; in [8] it was 1.26; in experiment [9], 1.65; in experiment [10] it was 0.0698. The same compound had a composite z-score in experiment [12] of 0.276. Besides, the z-score in experiment [2] was -0.857 (inactive); in experiment [3] it was 0.24 (inactive); in experiment [4], -0.975 (inactive); in experiment [5], -0.397 (inactive); in experiment [11], -0.29 (inactive); in experiment [13] it was 1.48 (inactive). In addition, the z-score in experiment [14] was 0.544 (inactive); in experiment [15], -0.158 (inactive); in experiment [16] it was 0.192 (inactive); in [17], -0.436; in experiment [18], 0.452 (inactive); in experiment [19] it was -0.156 (inactive). This compound registered a z-score in experiment [20] of -0.848.

For the compound `C=CCNC(=O)[C@@H]1[C@H]2C(=O)O[C@H](c3ccccc3)[C@H](c3ccccc3)N2[C@H](c2ccccc2OCCO)[C@@]12C(=O)Nc1ccc(C#CCC(C(=O)OC)C(=O)OC)cc12`, the composite z-score turned out to be 0.0142 in experiment [1]; 0.0625 in experiment [6]; 0.84 in experiment [7]; 0.834 in experiment [8]; 0.566 in [9]; 0.499 in [10]. This compound displayed a composite z-score in [12] of 0.666. The z-score in experiment [2] is -6.3 (inactive); in experiment [3], 0.616 (inactive); in [4] it was -0.191 (inactive); in experiment [5] it was -1.03 (inactive); in experiment [11] it was -0.79 (inactive); in [13], 4.93 (inactive). Besides, the z-score is 1.81 (inactive) in [14]; 0.622 (inactive) in [15]; 1.36 (inactive) in [16]; -0.304 in [17]; 0.21 (inactive) in [18]; 0.161 (inactive) in experiment [19]. In experiment [20], the z-score worked out at 1.98.

Regarding `O=C1[C@H]2C=C(I)[C@H](C[C@@H]2OCCOCCO)[C@@]12CO2`, the composite z-score in [1] was 0.0712; in [6], 1.08; in experiment [7], -0.106; in experiment [8], 0.48; in [9], -0.0946; in experiment [10] it was 0.719. The compound further showed a composite z-score in experiment [12] of -0.371. For the same compound, the z-score in experiment [2] was 1.05 (inactive); in experiment [3] it was -0.0471 (inactive); in [4], 1.67 (inactive); in experiment [5] it was 0.839 (inactive); in [11] it was -0.878 (inactive); in experiment [13], -0.0899 (inactive). In addition, the z-score is -0.122 (inactive) in experiment [14]; -0.321 (inactive) in experiment [15]; -0.235 (inactive) in [16]; 0.0332 in [17]; 0.578 (inactive) in experiment [18]; 0.373 (inactive) in experiment [19]. This compound also gave a z-score in experiment [20] of -0.151.
